Measured values: ChEMBL document CHEMBL3988442, “University of Dundee, Small-Polar-MMV Screening Library” (2021)
The campaign covered roughly 48,000 compounds. About 13,000 (27%) showed an effect of 50% or more. This is one part of the list.

system: Wolbachia pipientis; experiment: Anti-Wolbachia Cell-Based Screen; type: functional; set-up: scale not given: in the data most compounds retested in dose-response had high values; conditions: 5 µM

| SMILES | Percent Effect [%] |
| --- | --- |
| Cc1ccc(C(=O)N2CCOC(c3nc(C(C)(C)C)n[nH]3)C2)c(=O)[nH]1 (stereo unspecified) | -10.02 |
| CNc1cc(C)nc(N2C[C@H](NC(=O)C3CCOCC3)[C@@H](C3CC3)C2)n1 | -20.28 |
| COCCNC(=O)NC1(c2nc(-c3ccncc3)no2)CCCCC1 | -5.967 |
| CCN1CC(CN(C)Cc2nc(-c3cccc(C)c3)oc2C)CC1=O (stereo unspecified) | 105.1 |
| Cc1ccc(CN2CCCC2(C(N)=O)c2cnccn2)c(C)c1 (stereo unspecified) | 148.6 |
| CCN1CCC(NC(=O)CN2CCCCC2Cn2cccn2)CC1 (stereo unspecified) | 8.022 |
| O=S1(=O)C[C@@H]2[C@H](C1)N(Cc1ccc3ccccc3c1)CCN2CC1CC1 | -3.143 |
| O=C(COCCOc1ccccc1)N1CCCC(n2ccnc2)C1 (stereo unspecified) | 75.36 |
| CC(=O)N1CCN(Cc2cccs2)CC2(CC(=O)N(C)C2)C1.O=C(O)C(F)(F)F (stereo unspecified) | 101.6 |
| CS(=O)(=O)N1CC2(CCN(CC3CCCCC3)C2)Cc2ccccc21 (stereo unspecified) | 112.5 |
| Cc1noc(COCC(=O)Nc2ccc(Br)c(C)n2)n1 | 11.2 |
| COc1ccc(C)cc1C1(CNc2cncc(Cl)n2)CCOCC1 | -4.03 |
| CO[C@H]1CN(C(C)C)C[C@@H]1NC(=O)c1cc(-c2ccccc2F)n[nH]1 | -41.59 |
| CCCc1noc(CN2CCOCC2C)n1 (stereo unspecified) | 76.64 |
| COCc1nc(CN2CCOC(CN(C)c3cccnn3)C2)cs1 (stereo unspecified) | 6.806 |
| Cc1nnc(CN2C[C@H](NC(=O)CC3CCCC3)[C@@H](C3CC3)C2)s1 | -5.316 |
| COc1cc(C(=O)NC2COc3ccccc3C2)ccc1OCC(N)=O (stereo unspecified) | 16.72 |
| c1cnn(CCC2CCCCN2Cc2cnc(C3CCCCC3)nc2)c1 (stereo unspecified) | -23.18 |
| CN1CCCN(c2cnn(Cc3ccc(C(C)(C)C)cc3)c(=O)c2)CC1 | 10.83 |
| Cc1nccn1-c1ccc(N2CCC(NC(C)C(C)C)CC2)cc1 (stereo unspecified) | 16.28 |
| CCCS(=O)(=O)N1CCN(Cc2ccco2)CC1.O=C(O)C(=O)O | 120.3 |
| CC(C)[C@@H]1CN(Cc2ccsc2)C[C@H]1NS(=O)(=O)N(C)C | 12.46 |
| OCC1(CNC2CCc3cc4c(cc32)OCCO4)CC1 (stereo unspecified) | -8.17 |
| Cc1cccc2c1nc1n2[C@@H](CNC(=O)c2ccncc2)COC1 | -9.503 |

| SMILES | Percent Effect [%] |
| --- | --- |
| COC(=O)c1ccc2c(-c3ccnc(N[C@@H](C)CO)n3)c[nH]c2c1 | 96.47 |
| CC(=O)N1CCC(c2noc(C3CCC(=O)N3)n2)CC1 (stereo unspecified) | 120.5 |
| O=C(Cc1ccsc1)N1Cc2nc(CN3CCCCC3)oc2C1.O=C(O)C(F)(F)F | 93.12 |
| CSCC[C@H](N)C(=O)NCc1cc2n(n1)CCCN(C1CCCCC1)C2 | -4.094 |
| Cc1ccc(CN2CCc3ncnc(-c4ccncc4)c3CC2)o1.O=C(O)C(F)(F)F.O=C(O)C(F)(F)F | 96.83 |
| COc1ncccc1CNC1CCc2c(ccc(=O)n2C)C1.O=C(O)C(F)(F)F.O=C(O)C(F)(F)F (stereo unspecified) | 100.1 |
| Cc1nc(C2CCCN(C(=O)c3ccc(Cn4cccn4)o3)C2)no1 (stereo unspecified) | -2.072 |
| CC(=O)NCc1nc(CCOc2ccc(Cl)cc2)no1 | -0.6631 |
| Cc1noc(C)c1NS(=O)(=O)c1cc(C(=O)O)cc(Cl)c1Cl | 3.53 |
| CCOc1c(Cl)cccc1NS(=O)(=O)c1cc(C)c(C(=O)O)s1 | -12.6 |
| CCC(C)NC(=O)c1coc(COc2cccc(F)c2)n1 (stereo unspecified) | -23.89 |
| O=C(NCCc1cccs1)N1CCCC2(CCC(=O)N(C3CC3)C2)C1 (stereo unspecified) | -0.08952 |
| CCN(Cc1ccncc1)C(=O)CCn1c(C)cc2ccccc21 | -6.043 |
| CN1CCN(C(=O)C[C@@H]2COC[C@H]3CN(c4ccncn4)C[C@@H]23)CC1 | -4.365 |
| O=S1(=O)CCC(S(=O)(=O)c2cccc(S(=O)(=O)N3CCCC3)c2)C1 (stereo unspecified) | 102.5 |
| O=C(Cn1cccc2cc(-c3ccc(F)cc3)nc1-2)N1CCC(O)CC1 | 121.3 |
| Cc1nnsc1C(=O)N1CCCC(c2nccn2Cc2cscn2)C1 (stereo unspecified) | 19.06 |
| Cc1ccc(CN2CC[C@H]3CO[C@H](CN(C)C)[C@H]3C2)o1 | -4.083 |
| CN(CC(=O)NC1(C#N)CCCC1)C1CCCN(c2cccnn2)C1 (stereo unspecified) | 1.351 |
| CCCc1n[nH]c(C2CN(C(=O)Cc3ccc(C)nc3)CCO2)n1 (stereo unspecified) | -3.481 |
| Cc1nc(CN2CCN(c3ccc(SC(C)C)nn3)CC2)cs1 | 68.89 |
| O=C(c1cnn(-c2ccccc2F)c1)N1CCN(CCO)CC1 | -7.046 |
| CC(C)(C)NC(=O)NCc1cnn2ccccc12 | -7.455 |
| CCCc1cc(=O)[nH]c2nnc(SCC(C)=O)n12 | 15.46 |

| SMILES | Percent Effect [%] |
| --- | --- |
| O=S(=O)(CCNCc1ccc(Cl)cc1)N1CCOCC1 | -1.046 |
| C1CC(CN2CCCCC2C2OCCO2)C1 (stereo unspecified) | 19.65 |
| CCSCCOC(=O)CCCc1ccc2c(c1)CC(=O)N2 | -3.889 |
| Cc1cc(CS(=O)(=O)NC2CCCCC2)on1 | 4.481 |
| Cc1cc(N2CCN(C(=O)CCc3scnc3C)CC2)cc(C)n1 | 13.55 |
| CC(C)NC(=O)NC[C@H]1OC[C@@H](NCc2ccccc2F)[C@@H]1O | -8.31 |
| O=C(c1ncncc1Cl)N1CCN(c2ccc(Cl)cc2)CC1 | -23.14 |
| Cc1ccsc1[C@@H]1CCN(C(=O)Cn2cc3ccccc3n2)C[C@H]1O | -6.576 |
| COc1cccc(CN2CCC3(CC(Nc4ccncn4)C3)C2)c1F (stereo unspecified) | 97.57 |
| CC1CCCCN1c1nc2c(c(=O)[nH]1)CCN(Cc1cccnc1)C2 (stereo unspecified) | -7.907 |
| O=C(NCCOc1ccccc1)C1NCCc2[nH]cnc21 (stereo unspecified) | 9.443 |
| O=C(c1cc(C2CC2)on1)N1CCC(Oc2ncccc2Br)CC1 | 12.65 |
| Cc1ccccc1N1CCCN(C(=O)CCCn2ccnc2C)CC1 | 7.495 |
| Cc1ccc(CN2CCc3ncnc(C4CCOC4)c3CC2)s1.O=C(O)C(F)(F)F (stereo unspecified) | -17.37 |
| CC(CNC(=O)CCCc1ccccn1)c1ccsc1 (stereo unspecified) | 1.971 |
| CN(C)C(=O)NCc1cc(=O)n2c(n1)CN(Cc1ccoc1)CCC2.O=C(O)C(F)(F)F | 87.23 |
| O=C(c1coc(COc2cccc3cnccc23)n1)N1CCSCC1 | -33.47 |
| CC(C)n1c2ccccc2c2c1cc(C(=O)N(C)C)n2C(=O)N(C)C | 90.72 |
| COCCN1CC[C@@H](O)[C@@H]1Cc1ccccc1.O=C(O)C(F)(F)F | 8.923 |
| c1ccc2c(c1)CC(Cc1cc(N3CCCC3)cnn1)CCO2 (stereo unspecified) | -11.32 |
| CC(C)CC(CCO)CNC(=O)N1CC(C)(C)C1(C)C (stereo unspecified) | -21.83 |
| Cc1cnc(-c2nc(O)c3c(n2)CN(C(=O)C2CC2)CC3)cn1 | 165.3 |
| CNC(=O)NC(=O)CCN1CCN(c2ccc(C(=O)OC)cc2)CC1C (stereo unspecified) | 121.7 |
| Cc1nc(C)n(C2CCCN(C(=O)CCCOc3ccccc3)C2)n1 (stereo unspecified) | 1.016 |

| SMILES | Percent Effect [%] |
| --- | --- |
| COc1cccc(S(=O)(=O)N2CCN(C)[C@@H]3CS(=O)(=O)C[C@@H]32)c1 | 0.7716 |
| CNc1cccc(C2CCCN(C(C)=O)C2)n1 (stereo unspecified) | 2.608 |
| CC(C)COCCC(=O)Nc1c(-c2ccc(F)cc2)ncn1C | 34.39 |
| CC(C)OCCS(=O)(=O)N1CCCC1c1cccc(N(C)C)c1 (stereo unspecified) | 4.069 |
| CN(C)CCOCc1cncc2c1CCN(C(=O)C1CCOCC1)C2.O=C(O)C(F)(F)F.O=C(O)C(F)(F)F | 112.9 |
| COc1ccc(Cn2ccnc2)cc1F | 137.9 |
| Cc1ncc(CN(C)C(=O)Nc2cccc(C(=O)N3CCOCC3)c2)s1 | -6.788 |
| COCCOc1ncccc1C(=O)N1CCCC(n2ccnc2C)C1 (stereo unspecified) | 113.9 |
| Cc1ccc(-n2nnc(C(=O)NCC3CCCCC3)n2)cc1 | 3.646 |
| COc1cccc(CN(C)C(=O)c2csc(-c3nnc[nH]3)n2)c1 | 94.98 |
| CCc1nnc(C2Cc3ccccc3CN2Cc2nc(C)no2)o1 (stereo unspecified) | 88.09 |
| CCc1ccc2nc(C)cc(C(=O)NC3CCC(=O)N(C)C3)c2c1 (stereo unspecified) | -60.56 |
| CCOCCNC(=O)Cc1cccc(I)c1 | 3.378 |
| Cc1cnn(CC2CCCN2C(=O)c2cccnc2N(C)C)c1 (stereo unspecified) | -3.738 |
| Cn1cc(CCC(=O)NS(=O)(=O)N2CCCc3ccccc32)cn1 | -16.6 |
| CNc1ncc(C(=O)N2CCCC(Cc3ccccc3OC)C2)s1 (stereo unspecified) | -5.807 |
| Cc1cnn(CC2CCCN2C(=O)c2ccc(F)cc2Cl)c1 (stereo unspecified) | 118 |
| CN(Cc1cc[nH]n1)C(=O)C1CC(=O)N(Cc2ccncc2)C1 (stereo unspecified) | 23.6 |
| Cc1nc(C(C)Nc2nc3c(s2)c(C)nn3C)n[nH]1 (stereo unspecified) | 87.1 |
| CCNC(=O)[C@@H]1C[C@H](N)CN1C(=O)c1cccc(CCC(C)(C)O)c1 | 102.7 |
| CC(C)c1nn(CC(=O)N2CCCCC2)c(=O)c2c1cnn2C(C)(C)C | -4.82 |
| OCCCN1CCCC1c1ccc(Br)cc1 (stereo unspecified) | -3.155 |
| CCc1nsc(NC2CC(=O)N(C3CC3)C2)n1 (stereo unspecified) | 5.167 |
| Cc1c(C(=O)NCCC(=O)N2CCCC2)oc2c(F)cccc12 | 5.296 |
